Bioassay records from PubChem BioAssay.
HT1080NT lethal – qHTS for induction of synthetic lethality in tumor cells producing 2HG: qHTS for the HT-1080-NT fibrosarcoma cell line; actives 1.6% (n = 360,000); Potency, µM (titrated, usually from 46.1 µM), usual class: cytotoxic; AID 686970, 2013; HT-1080-NT fibrosarcoma viability, CellTiter-Glo ATP luminescence, 48 h;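 also: NT is the 2HG producing partner of a matched IDH1 knockdown line; nearly all actives have a fitted effect of over 55% in size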
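Compounds were tested in concentration-response format on HT-1080-NT cells for 48 hours at 37 degrees C. Cell viability came from CellTiter-Glo luminescence; curves were classified by r2, response magnitude and activity.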
DT40 TDP1 no CPT – qHTS for Inhibitors of human tyrosyl-DNA phosphodiesterase 1 (TDP1): qHTS in cells in absence of CPT. AID 686978, 2013. actives 15% (n = 420,000). Potency, µM (series often up to 46.2 µM), hits mostly inhibitors. DT40 Tdp1-/- hTDP1 cells, no CPT, ATP luminescence, 48 h; also: nearly all actives have a fitted effect of over 55% in size
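Compound effects on proliferation are scored in DT40 Tdp1-/-;hTDP1 cells in the absence of CPT. ATP levels (CellTiter-Glo luminescence) are recorded after a ≥48 hr, 37 °C incubation.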
IL1B secr inh – qHTS for Inhibitors of Inflammasome Signaling: IL-1-beta AlphaLISA Primary Screen | THP-1 LPS/ATP IL-1B secretion, AlphaLISA, 16 h; stronger effect = lower value | activity change, % at 57.5 µM | actives 4.7% (n = 360,000) | AID 743279, 2014; in the data active = activity change below about -50%; inconclusive = mostly about -30% to -49%
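THP-1 cells pretreated 1 hr with compounds (up to 57.5 uM final), then stimulated with LPS (250 ng/mL final) plus ATP (1.25 mM final); secreted IL-1B measured by AlphaLISA after 16 hr, decreased signal indicating inhibition.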
DT40 TDP1 CPT – qHTS for Inhibitors of human tyrosyl-DNA phosphodiesterase 1 (TDP1): qHTS in cells in presence of CPT. chicken DT40 Tdp1-/-;hTDP1 cells + 20 nM CPT, ATP luminescence, 48 h. actives 12% (n = 420,000). Potency, µM (highest dose often 46.2 µM), usual class: inhibitors; also: nearly all actives have a fitted effect of over 55% in size
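Chicken DT40 Tdp1-/- cells stably complemented with human TDP1 were seeded at 400 cells/well in medium containing 20 nM camptothecin, exposed to pin-transferred compounds, and grown at 37 °C for at least 48 hr. Viability was read as ATP luminescence.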
HT1080 IDH1KD tx – qHTS for induction of synthetic lethality in tumor cells producing 2HG: qHTS for the HT-1080-IDH1KD cell line; AID 686971, 2013; Potency, µM (doses to about 46.1 µM), actives largely listed as cytotoxic; HT-1080 IDH1 knockdown viability, ATP luminescence, 48 h; actives 2% (n = 360,000)
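Knockdown cells (IDH1KD HT-1080) received compounds 2 h after plating at 750 cells/well and were kept 48 h at 37 °C in 5% FBS RPMI. A CellTiter-Glo luminescence read gave % activity for curve fitting.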
Of the large screens only hits and unclear results are named; the others gave an inactive call. An excerpt weighted towards active compounds, which were near 19% of everything screened. Unless noted, calls follow the shape of the dose curve; as a rule, active = well fitted curve in the direction sought with a large enough effect; inconclusive = small, poorly fitted or top-dose-only effect, or another doubt; inactive = no such curve, though single readings can be large; an effect the other way counts as inactive or inconclusive.

CCn1c2ccc(C)cc2c2nc3cc(C(=O)O)ccc3nc21	DT40 TDP1 no CPT inconclusive
COc1ccc(C(=O)NC(C(=O)OCC(=O)Nc2sccc2C(N)=O)C(C)C)cc1 (stereo unspecified)	DT40 TDP1 no CPT 23µM, DT40 TDP1 CPT inconclusive
Cc1c(CNC(=O)c2nn3c(c2Cl)NC(c2ccccc2)CC3C(F)(F)F)cnn1C (stereo unspecified)	DT40 TDP1 no CPT inconclusive, DT40 TDP1 CPT inconclusive
CCCn1c2ccc(F)cc2c2nnc(SCCN3CCOCC3)nc21	DT40 TDP1 no CPT inconclusive, DT40 TDP1 CPT 18µM, HT1080 IDH1KD tx inconclusive
COc1ccc(Cl)cc1NC(=O)N1CCN(Cc2cc(=O)n3nc(-c4ccccc4)sc3n2)CC1	none (no result: HT1080NT lethal, IL1B secr inh, HT1080 IDH1KD tx)
O=C(Nc1cccc(F)c1)C1CCCN(S(=O)(=O)c2ccc(-n3cnnn3)cc2)C1 (stereo unspecified)	none
COc1cc(C(c2sc3nc(C)nn3c2O)N2CCc3ccccc3C2)cc(OC)c1OC (stereo unspecified)	DT40 TDP1 no CPT 10µM, DT40 TDP1 CPT 23µM
CCOC(=O)c1c(Oc2ccc(C(C)=O)cc2)nnc(-c2ccccc2)c1-c1ccccc1	DT40 TDP1 no CPT 26µM, DT40 TDP1 CPT 21µM (no result: HT1080NT lethal, IL1B secr inh, HT1080 IDH1KD tx)
Cc1ccc(NC2=C(N3CCCCC3)C(=O)c3ccccc3C2=O)cc1	HT1080NT lethal inconclusive, DT40 TDP1 no CPT 2.31µM, IL1B secr inh -67.8, DT40 TDP1 CPT 2.59µM, HT1080 IDH1KD tx inconclusive
CN(C(=O)c1ccccc1C(=O)OCC(=O)c1ccc(Br)cc1)c1ccccc1	DT40 TDP1 no CPT inconclusive, DT40 TDP1 CPT inconclusive
CCOC(=O)CSc1nc2sc3c(c2c(=O)n1C1CCCCC1)CCN(C)C3	DT40 TDP1 no CPT 29µM, DT40 TDP1 CPT inconclusive
C[C@H](NC(=O)c1ccc(C(C)(C)C)cc1)C(=O)N1CCN(C/C=C/c2ccccc2)CC1	HT1080NT lethal inconclusive, DT40 TDP1 no CPT 21µM, IL1B secr inh inconclusive, DT40 TDP1 CPT inconclusive, HT1080 IDH1KD tx inconclusive
Cc1ccc(C(=O)NC(NC(=S)Nc2ccc(S(N)(=O)=O)cc2)C(Cl)(Cl)Cl)cc1 (stereo unspecified)	DT40 TDP1 no CPT inconclusive, IL1B secr inh -76.3, DT40 TDP1 CPT inconclusive
CC(C)CCN1C(Nc2ccccc2)=NC[C@@H]1C	DT40 TDP1 no CPT inconclusive
O=C(Nc1ccccn1)c1ccc(Cl)c(S(=O)(=O)N2CCc3ccccc32)c1	DT40 TDP1 no CPT inconclusive, DT40 TDP1 CPT 16µM
O=C(Nc1ccccc1C(=O)Nc1ccccc1C(=O)O)c1ccccc1	HT1080NT lethal inconclusive, DT40 TDP1 no CPT 11.6µM, DT40 TDP1 CPT inconclusive, HT1080 IDH1KD tx inconclusive
Cc1cc(C)n(Cc2ccc(NC(=O)c3c([N+](=O)[O-])c(C)nn3C)cc2)n1	none
COc1ccc(Oc2ccccc2/C=C/C(=O)O)cc1	none
O=C(c1ccc(F)cc1Cl)N1CCN(S(=O)(=O)c2cccs2)CC1	none
CC(O)CNc1nc2c(c(=O)n(C)c(=O)n2C)n1Cc1cccc(C(F)(F)F)c1 (stereo unspecified)	DT40 TDP1 no CPT 26µM, DT40 TDP1 CPT inconclusive
O=C(c1ccc(C23CC4CC(CC(C4)C2)C3)o1)N1CCOCC1	DT40 TDP1 no CPT 23µM, DT40 TDP1 CPT inconclusive, HT1080 IDH1KD tx inconclusive
CCOCCCNC(=O)c1ccc(CN2CCc3ccccc3C2)cc1	DT40 TDP1 no CPT inconclusive, DT40 TDP1 CPT inconclusive
O=S(=O)(NCCc1nnc2ccc(SCc3cccc(Cl)c3)nn12)c1ccccc1	DT40 TDP1 no CPT 18µM, DT40 TDP1 CPT 15µM (no result: HT1080NT lethal, IL1B secr inh, HT1080 IDH1KD tx)
COc1ccc(/C=N/Nc2cc(C)nc(N)n2)cc1	none
C/C(Cc1ccccc1)=N\NC(=O)c1ccccn1	none
Oc1[nH]c2c(Cl)cc(Cl)cc2c1N=NC(=S)NCC1CCCO1 (stereo unspecified)	DT40 TDP1 no CPT 4.61µM, DT40 TDP1 CPT 3.66µM
N#Cc1cnc2c(-c3ccccc3)c(-c3ccccc3)nn2c1N	DT40 TDP1 no CPT 18µM, DT40 TDP1 CPT 23µM
COCCn1c(C)c(C)c2c(NCCc3ccccc3)ncnc21	DT40 TDP1 no CPT 16µM, DT40 TDP1 CPT 23µM
O=C(Nc1ccc(S(=O)(=O)C(F)F)cc1)c1cccc(S(=O)(=O)N2CCOCC2)c1	DT40 TDP1 no CPT 15µM, IL1B secr inh inconclusive, DT40 TDP1 CPT inconclusive
CN(CCc1ccccc1)C(=O)c1ccc(NC(=O)Cc2ccc(NC(=O)C3CCCN(C(=O)C4CCCCC4)C3)cc2)cc1 (stereo unspecified)	DT40 TDP1 no CPT inconclusive, DT40 TDP1 CPT inconclusive
COCCn1c(SCc2ccc(OC)c(F)c2)nc2ccccc2c1=O	DT40 TDP1 no CPT 21µM, IL1B secr inh inconclusive, DT40 TDP1 CPT 16µM
Cc1oc(-c2ccccc2F)nc1CS(=O)(=O)CC(=O)NCCCN1CC(C)CC(C)C1 (stereo unspecified)	none
CC(=O)N(CCc1cccc(C)c1)Cc1cc2ccc(C)cc2[nH]c1=O	IL1B secr inh inconclusive
CC1CCCCN1C(=O)Cn1c(=O)n(-c2ccc(Cl)cc2)c(=O)c2c3c(sc21)CCC3 (stereo unspecified)	DT40 TDP1 no CPT inconclusive (no result: HT1080NT lethal, IL1B secr inh, HT1080 IDH1KD tx)
COc1ccc(-n2cc(-c3ccccc3)[nH]c2=S)cc1	DT40 TDP1 no CPT 16µM, DT40 TDP1 CPT 13µM
Clc1nc(NCc2ccco2)c2ccccc2n1	DT40 TDP1 no CPT 7.08µM, DT40 TDP1 CPT inconclusive (no result: HT1080NT lethal, IL1B secr inh, HT1080 IDH1KD tx)
CCCCCN(C(=O)CCC(=O)OCCOc1cccc(C)c1)c1c(N)n(CCCC)c(=O)[nH]c1=O	DT40 TDP1 no CPT 20.6µM, DT40 TDP1 CPT inconclusive
N#CCCn1c(SCC(=O)c2c[nH]c3ccccc23)nc2ccccc21	DT40 TDP1 no CPT 18.4µM, DT40 TDP1 CPT 23.1µM
Cn1c(CCc2ccccc2)n[nH]c1=S	none
CN(C)CCNC(=O)c1cccc(-c2cnc3c(NC=O)cc(-c4ccc(F)cc4)cn23)c1	HT1080NT lethal inconclusive, DT40 TDP1 no CPT 5.2µM, DT40 TDP1 CPT 4.6µM, HT1080 IDH1KD tx 23µM
O=c1c(S(=O)(=O)c2ccccc2)cn(Cc2cccc(F)c2)c2cc(N3CCOCC3)c(F)cc12	DT40 TDP1 no CPT 23.1µM, DT40 TDP1 CPT inconclusive (no result: HT1080NT lethal, IL1B secr inh, HT1080 IDH1KD tx)
COC(=O)c1nccnc1N	none
